# Screening data deposited in PubChem by several laboratories.
# PABP polyA inh = blocks human PABP binding to poly(A) RNA. fluorescence polarization. inhibition, % at 35 µM. 290,000 tested, 1% active. AID 2014;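 also: calls also rest on retests at 20 µM and on dose response follow-up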
# PERK inh = inhibitors of human PERK kinase. AID 1416. 220,000 tested, 0.17% active. inhibition, % at 5.6 µM. CHO PERK-DD fusion, SEAP luminescence translation reporter. Q9NZJ5;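 active = inhibition above the mean inhibition of all tested compounds plus 3 SD, set separately per screening campaign, cut at about 2.9% in these data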;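 also: PERK kinase domain activated by AP20187 dimerizer at 100 nM; 0% = DMSO with dimerizer and 100% = rapamycin at 8.4 µM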
# PABP1 MLLE inh = inhibitors of microRNA-mediated deadenylation, human PABP1 MLLE binding | GST-MLLE / FITC-PAM2 fluorescence polarization | inhibition, % at 20 µM | 360,000 tested, 0.36% active; in the data active = inhibition above about 35%, passing the limit was not always enough;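 also: plate controls were DMSO wells with GST-MLLE for no effect and wells lacking GST-MLLE protein for full effect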
# eIF4H FP inh = inhibitors of RNA binding by human eIF4H; Q15056; eIF4H fluorescence polarization binding assay; inhibition, % at 35 µM; 290,000 tested, 0.94% active; AID 2012;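 also: calls also rest on retests at 20 µM and on dose response follow-up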
# eIF4E-4G inh = eIF4E/eIF4G interaction inhibition in translation initiation. inhibition, % at 21.7 µM. TR-FRET eIF4E-eIF4GI(517-606) binding, 2 h. P63073+Q04637. 220,000 tested, 0.37% active. AID 782;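 active = inhibition above about 30%, limit read from the data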;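 also: 0% = full FRET control wells and 100% = background wells lacking eIF4GI fragment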
# An asterisk follows results filed as active; ? = inconclusive; · = not tested or not shown. In the library only some 1.6% were active in any assay of this set; here they are far more common. Unless noted, no rule for the calls is given here.
SMILES,PABP polyA inh,PERK inh,PABP1 MLLE inh,eIF4H FP inh,eIF4E-4G inh
O=C(C[C@H]1C(=O)N(C2CCCCC2)C[C@@H]1Cc1ccccc1)Nc1ccccc1,-6,·,5,-5,·
CC(C)C1(C2CCCC2)NC(=O)NC1=O (stereo unspecified),·,·,9,·,·
O=C(CN1CCN(c2ccc(F)cc2)CC1)Nc1ccccc1[N+](=O)[O-],40*,-1,17,60*,-2
O=C(COc1ccc(Br)cc1Cl)c1ccc[nH]1,-21,0,-14,14,4
O=C(CSc1nnc(-c2ccc(OC(F)F)cc2)o1)NC(=O)NCc1ccco1,31,0,-129,66*,6
CN(C)c1ccc(NC(=O)CSc2nnc(-c3ccco3)c(-c3ccco3)n2)cc1,44*,·,25,93*,·
Nc1c(C(=O)Nc2ccccc2F)sc2nc(-c3ccco3)ccc12,73*,0,4,90*,-8
Cc1ccc(NC(=O)C(C)N2CCCc3ccccc32)cc1S(=O)(=O)N1CCOCC1 (stereo unspecified),·,·,-9,·,·
O=C1C2CC=C(Cl)CC2C(=O)N1CCCCCCN1C(=O)C2CC=C(Cl)CC2C1=O (stereo unspecified),100*,-2,16,99*,13
O=C(C1COc2ccccc2O1)N1CCc2ccccc21 (stereo unspecified),16,1,-6,79*,9
FC(F)(F)c1cccc(-c2nc3nc(Cl)c(Cl)nc3[nH]2)c1,32*,0,-29,?,-7
Cc1cccc(S(=O)(=O)N(C)C[C@@H]2OCc3cnnn3CCCC(=O)N([C@H](C)CO)C[C@H]2C)c1,·,·,7,·,·
COc1c(O)cc2c(c1O)C1OC(CO)C(O)C(O)C1OC2=O (stereo unspecified),·,·,21,·,·
Cc1ccc(C)c(NC(=O)/C(C#N)=C/c2ccc[nH]2)c1,-2,·,6,-13,·
CC(=O)Nc1cccc(C(=O)Nc2cccc(S(=O)(=O)NCc3ccco3)c2)c1,·,·,-4,·,·
COC(=O)CCCC1=CC2=C(c3ccccc3)C(=O)C(C)(OC(=O)C3CCCC3)C(=O)C2=CN1Cc1ccco1 (stereo unspecified),39*,·,37,60,0
COc1ccc2c(-c3ccccc3)cc(SCC(N)=O)nc2c1,53*,1,-77,80*,-13
CCC1(c2ccccc2)CN(C)C1=O (stereo unspecified),·,·,18,·,·
CCOc1ccccc1N1CCN(CC(=O)Nc2ncc(C)s2)CC1,10,·,-6,2,·
COc1cc(CC(=O)NCCc2ccc(S(N)(=O)=O)cc2)cc(OC)c1OC,1,1,-4,-2,81*
CCN(CC)CCNC(=O)c1cc(-c2ccc(Br)s2)nc2ccccc12,-15,·,0,-8,·
COCCCNC(=O)CN(c1cc(Cl)ccc1OC)S(C)(=O)=O,-1,1,2,7,1
O=C(/C=C/c1ccco1)N/C(=C\c1ccco1)C(=O)NCCc1nc2ccccc2[nH]1,44*,1,-3,77*,5
COc1cccc(NC(=O)c2ccc3c(c2)C(=O)N(CC2CCCO2)C3=O)c1 (stereo unspecified),12,·,4,7,·
Cc1n(-c2ccccc2)c2ccc(Cl)cc2[n+]1CCO,64*,0,-93,1,2
SMILES,PABP polyA inh,PERK inh,PABP1 MLLE inh,eIF4H FP inh,eIF4E-4G inh
CCOc1ccc(CNCCc2ccc(S(N)(=O)=O)cc2)cc1,-2,2,13,10,1
Cc1cccc2c(N=Nc3ccccc3)c(O)[nH]c12,57*,·,-19,95*,·
NC(=O)CC(NC(=O)Cc1ccc(Cl)cc1)c1ccc(NCCCN2CCCC2=O)c([N+](=O)[O-])c1 (stereo unspecified),28,·,-7,69*,·
O=C(COC(=O)COc1ccccc1F)Nc1ccc2c(c1)OCO2,·,·,15,·,·
COc1ccc(S(=O)(=O)NCc2ccccc2)cc1,4,1,1,-11,9
CCOc1ccc(Cc2nnc(SCC(=O)Nc3c(C)cccc3C)[nH]c2=O)cc1,·,·,35,·,·
CC1CCC2(CC1)NC(=O)N(CC(=O)Nc1sc3c(c1C(N)=O)CCC3)C2=O (stereo unspecified),3.7*,2,-53,76*,27
CC(=O)c1cccc(S(=O)(=O)N2CCCC(c3nc4c(nnn4Cc4ccc(C)cc4)c(=O)[nH]3)C2)c1 (stereo unspecified),0,·,7,-8,·
O=c1cc(CN2CCc3ccccc32)nc2sccn12,12,0,1,19,-19
